Measured values taken from PubChem BioAssay AID1745849 (National Center for Advancing Translational Sciences (NCATS), 2022).
The whole screen tested about 2,100 compounds, of which about 320 (15%) were called active. Roughly 52% stayed inconclusive and do not appear here. Some of the results follow. Values without a mark were called inactive. The call rests on the fitted dose curve; in most records, active means well fitted cell-killing curve with a large enough effect; inconclusive means small, poorly fitted or top-dose-only effect, or effect the other way; inactive means flat fitted curve, though single readings scatter.

test: Viability Counterscreen for CMV-Luciferase Assay of Inhibitors of ATXN expression; settings: HEK-293 CMV-luciferase cells viability, protease fluorescence, 24 h; activity change, negative = cytotoxicity: at the top concentration; further: nearly all actives have a fitted effect of over 55% in size
Text: PI: Daniel Scoles Ph.D. University of Utah School of Medicine, Salt Lake City, Utah MLPCN Grant: NS073009 Spinocerebellar ataxia type 2 (SCA2) is a multisystem neurodegenerative disease caused by a dominantly acting mutation leading to expansion of a polyQ domain in the ataxin-2 protein (ATXN2). SCA2 patients develop progressive ataxia and later lose function in other neuronal systems. Prominent parkinsonian signs develop in some patients. Like many neurodegenerative disorders, no symptomatic or disease-modifying treatments are known. The primary objective of the proposed research is to identify compounds inhibiting ATXN2 expression and to test them for efficacy in SCA2 mouse models. We have developed a cell-based assay paired with an in vivo mouse model using identical luciferase expression constructs. This approach takes advantage of an ATXN2-luciferase transgene, with the luciferase gene flanked by the upstream and downstream portions of the ATXN2 gene. Here we describe a 5-7 dose quantitative high thoroughput screen (qHTS) for compounds lowering ATXN2 expression. We screened the NIH Molecular Libraries Small Molecule Repository (MLSMR) and NCGC's mechanistically annotated (MIPE) and drug repurposing (NPC) collections of compounds for lowering expression of an ATXN2-luciferase reporter in HEK-293 cells. The assay is a multiplexed cell viability assay to ensure target reduction in the absence of cytotoxicity. Secondary qHTS assays included a CMV-luciferase reporter expressed in HEK-293 cells as well as a biochemical assay using recombinant luciferase to detect inhibitors of the reporter enzyme. Compounds that inhibit ATXN2 expression but is not cytotoxic were selected for confirmatory and secondary screens.
PROTOCOL TABLE (as described by Inglese J, Shamu CE and Guy RK. 2007) SEQUENCE No. (e.g., 1, 2, 3, etc.); […] (e.g., Cells, Incubation, Reagent, etc.); VALUE; DESCRIPTION. 1; Cells; 4 uL; white, solid bottom, 1536-well Greiner assay plate. 2; Incubation; 2 hr; 37 degree C in 5% humidified CO2. 3; Compounds; 23 nL; Kalypsis pintool (Wako USA) equipped with a 1536-well pin head. 4; Incubation; 24 hr; 37 degree C in 5% humidfified CO2. 5; Reagent; 1 uL; Gly-Phe-7-Amino-4-trifluoromethylcoumarin. 6; Incubation; 30 min; 37 degree C in 5% humidfified CO2. 7; Detection; Fluorescence; Viewlux plate reader (PerkinElmer). 8; Reagent; 3 uL; SteadyGlo luciferase solution (Promega). 9; Incubation; 5 min; room temperature. 10; Detection; Luminescence; ViewLux plate reader (PerkinElmer). NOTES (numbers refer to Sequence numbers above) 1. HEK-293 cells expressing CMV-luciferase reporter (designated as SC cells) were suspended in phenol-red free DMEM and dispensed in assay plates using a Multidrop Combi dispenser (Thermo Fisher Scientific). 2. Assay plates were incubated. Evaporation was prevented by covering assay plates with metal lids containing holes to allow gas diffusion. 3. Compounds were added in a dose response manner with the final concentrations of 57, 11.4, 2.28, 0.46, 0.091, 0.018, 0.0037 uM. Vehicle-only plates, with DMSO being pin-transferred to columns 5-48, were inserted uniformly at the beginning and the end of each library to monitor and record any shifts in assay performance. 5. 125 uM Gly-Phe-7-Amino-4-trifluoromethylcoumarin (MP Biomedicals) working concentration was used at a final concentration of 25 uM. 7. To assess cell viability; the assay plates were read using the ViewLux high-throughput CCD imager (PerkinElmer), wherein single end-point fluorescence measurement was acquired (excitation 405/10; emission 540/25 nm). 8. Detection reagent SteadyGlo Luciferase (Promega) was added to the assay plate. 10. Luminescence is then measured on the ViewLux imager equipped with a clear emission filter using a 2 sec exposure. […]
On the % scale 0 is the no-effect control and ±100 the full control effect; potency means the concentration at half of the fitted maximal effect.

| Compound | activity change, negative = cytotoxicity | Potency |
| --- | --- | --- |
| NC(=O)c1cccc(Nc2nc(C(N)Cc3ccc(C(F)(F)F)cc3)cs2)n1 (centres undefined) | -20.1% | – |
| CC(=O)C(=Cc1cccc(C#N)c1)C(=O)c1ccccc1 | – | 22.4 µM (active) |
| CCc1cc(-c2[nH]ncc2-c2ccc(OC)cc2)c(O)cc1O | -18.3% | – |
| Cc1ccc(N=Nc2ccc(O)c3ncccc23)cc1 | – | 10 µM (active) |
| COc1cccc(/C=N/NC(=O)c2ccc(-c3ccccc3)cc2)c1O | -14.8% [at 57.5 µM] | – |
| COc1cccc(NC(=O)/C=C/c2ccc(S(=O)(=O)N3CCOCC3)cc2)c1 | -4.39% [at 57.5 µM] | – |
| c1cnc2c(c1)ccc1cccnc12 | – | 5.01 µM (active) |
| O=C(Nc1cccc2cccnc12)c1csc(COCCO)n1 | 7.27% [at 57.5 µM] | – |
| Cc1c(N/N=C(\C#N)C(=O)c2ccc(Cl)cc2)c(=O)n(-c2ccccc2)n1C | – | 2.51 µM (active) |
| Clc1c(Cl)c(Cl)c2n[nH]nc2c1Cl | 14.6% [at 57.5 µM] | – |
| COc1cc(OC)cc(-c2cc3nc(C)c(CCC(=O)NCc4ccccc4)c(C)n3n2)c1 | 0.755% [at 57.5 µM] | – |
| O=C(Oc1c(CN2CCOCC2)cc(Cl)c2cccnc12)c1ccccc1 | -15.7% | – |
| COc1cc(OC)c(C(=O)C=Cc2ccc(OC)c(OC)c2)c(OC)c1 | – | 20 µM (active) |
| Cc1ccc(/C=C2\SC(=S)N(CCCC(=O)Nc3cc(C)on3)C2=O)cc1 | -24.9% | – |
| CCCCC(=O)NNC(=S)NC(=O)c1ccc(C)cc1 | -18.1% | – |
| Cn1c(CO)cnc1S(=O)(=O)Cc1ccc([N+](=O)[O-])cc1 | -1.7% [at 57.5 µM] | – |
| N#C/C(=C\Nc1ccc2cn[nH]c2c1)c1nc(-c2ccc(Cl)cc2)cs1 | -21.2% | – |
| CCN(CC(=O)Nc1cccc(OC)c1)CC(=O)Nc1ccc(Br)c(C)c1 | – | 17.8 µM (active) |
| O=C(CNC(=O)c1cccc(F)c1)N/N=C/c1cc(Br)ccc1OC(=O)/C=C/c1ccco1 | 13.1% [at 57.5 µM] | – |
| CN(c1ccc(OCC(=O)N2CCN(c3ccc(F)cc3)CC2)cc1)S(=O)(=O)c1cccs1 | 11.3% | – |
| CCCc1nc2c(c(=O)c3ccccc3n2C)c(=O)n1C1CCCCCC1 | – | 20 µM (active) |
| O=C(Nc1ccc(F)cc1)c1sccc1SCc1cccc(C(F)(F)F)c1 | -14.2% [at 57.5 µM] | – |
| NC1=NC[C@H](Cc2ccccc2)N1CCCCC1CCCCC1 | -3.06% | – |
| O=C(CCCN1CCc2[nH]c3ccc(F)cc3c2C1)c1ccc(F)cc1 | -27.3% [at 57.5 µM] | – |
| O=C(NN=C(c1ccccc1)c1ccccn1)c1ccccc1 | – | 3.16 µM (active) |

| Compound | activity change, negative = cytotoxicity | Potency |
| --- | --- | --- |
| Nc1ccc2c(c1)OC1(CCCC1)O2 | -18% | – |
| O=C(/C=C\c1ccccc1)NCC(=O)N/N=C/c1ccc(O)cc1O | – | 10 µM (active) |
| CN1C(=O)/C(=C\c2ccccc2F)Sc2ccc(C(=O)NC3CCN(Cc4ccccc4)CC3)cc21 | 1.37% | – |
| COc1cc(/C=C2\SC(=O)N(CC(=O)Nc3ccccc3F)C2=O)cc(Cl)c1O | 26% | – |
| O=C(CCc1ccccc1)NNC(=O)c1cc(Cl)ccc1O | -25.6% | – |
| CC(C)(C)c1ccc(Oc2ccc(N)cn2)cc1 | -8.75% [at 57.5 µM] | – |
| COc1cc(C(=O)O/N=C(\N)Cc2ccc([N+](=O)[O-])cc2)cc(OC)c1OC | – | 3.16 µM (active) |
| COc1cc(C(=O)OC(C)C(=O)N2CCc3ccccc3C2)ccc1OCC(=O)N1CCOCC1 (centres undefined) | 1.48% | – |
| Cn1c(=O)c2cc(NC(=O)Nc3cccnc3)ccc2n1Cc1ccc(Cl)cc1 | -16.4% [at 57.5 µM] | – |
| COc1ccccc1-c1ccc2c(c1)C(C)(Cc1cccc(F)c1)C(=O)N2 (centres undefined) | -19.4% [at 57.5 µM] | – |
| Cc1cc(C)c2c(c1)/C(=C/C(=O)c1ccc(Br)s1)C(=O)N2 | – | 3.16 µM (active) |
| CSc1sc(-c2nnc(SCC(=O)Nc3ccc(Cl)cc3)n2C)c2c1C=CCC2 | -1.3% | – |
| COc1ccc(OCc2cccc(C(=O)Nn3cc([N+](=O)[O-])cn3)c2)cc1 | -10.4% | – |
| NC(c1ccccc1)c1csc(NC(=O)Nc2ccccc2Oc2ccccc2)n1 (centres undefined) | -17.3% | – |
| Cc1ccc(C(C)C)c(OCc2ccc(C(=O)N/N=C/c3cccc(O)c3O)cc2)c1 | – | 3.98 µM (active) |
| Cc1nn(C)c(C)c1NC(=O)CSc1nc(Cc2ccccc2)nc2c1cnn2-c1ccccc1 | 26.3% | – |
| CN1CCC(N(C)C(=O)c2ccc(Cl)c(S(=O)(=O)N3CCc4ccccc43)c2)CC1 | -12.2% [at 57.5 µM] | – |
| Cc1ccc(S(=O)(=O)c2nc(S(C)(=O)=O)sc2N2CCCCC2C)cc1 (centres undefined) | -26.2% [at 57.5 µM] | – |
| Cn1c(/C=C/c2ccc(Cl)cc2)c([N+](=O)[O-])c(=O)n(C)c1=O | – | 12.6 µM (active) |
| CCn1c2ccccc2c2cc(NC(=O)COC(=O)Cc3cn4ccsc4n3)ccc21 | 1.78% | – |
| N#Cc1c(N)n(C2OC(CO)C(O)C2O)c2ncnc(N)c12 (centres undefined) | – | 1.41 µM (active) |
| C/C(=N\NC(=O)c1cccc2ccccc12)c1ccccn1 | – | 1.41 µM (active) |
| CCn1c(-c2ccc(C)cc2)nn(CC(=O)NCCc2ccccc2)c1=S | -11.3% | – |
| Cc1noc2ncnc(N3CCN(c4cccc(Cl)c4)CC3)c12 | 7.33% [at 57.5 µM] | – |
